Reference: PubChem BioAssay (Tox21)
Inconclusive results are not listed. Unmarked numbers belong to inactive results. The source made the active and inactive calls. Calls follow the shape of the dose curve; as a rule, active = well fitted cell-killing curve with a large enough effect in the repeat runs; inconclusive = weak or mixed curves, or effect the other way; inactive = flat fitted curve, though single readings scatter.

experiment: qHTS RealTime-Glo MT Cell Viability Assay in HEK293 cells - 0 hour (AID 1224880); details: RealTime-Glo luminescence; series mostly up to 76.8 µM; activity change, negative = cytotoxicity: at the top concentration; also: top concentration of the series differs between compounds; nearly all actives have a fitted effect of over 45% in size
Source text: U.S. Tox21 Program National Center for Advancing Translational Sciences [NCATS] NIH Chemical Genomics Center [NCGC] U.S. Environmental Protection Agency [EPA] National Institutes of Environmental Health Sciences [NIEHS] National Toxicology Program [NTP] U.S. Food and Drug Administration [FDA] Tox21 Assay Overview: Measure of cell viability is critical in the cell-base assay. Analysis of cell viability is necessary for the characterization of cell responses to cytotoxic drugs and environmental stress. A RealTime-Glo MT Cell Viability Assay to monitor cell viability in real time of continues cell culture during 40 hours of compound treatment was used to screen Tox21 10K library compounds in Hek293 cells. The RealTime-Glo MT Cell Viability Assay is a nonlytic, homogeneous, bioluminescent method to measure cell viability in real time using a simple, plate-based method. The assay involves adding NanoLuc luciferase and a cell-permeant prosubstrate to cells in culture. Viable cells reduce the proprietary prosubstrate to generate a substrate for NanoLuc luciferase. This substrate diffuses from cells into the surrounding culture medium, where it is rapidly used by the NanoLuc Enzyme to produce a luminescent signal. The signal correlates with the number of viable cells, making the assay well suited for cytotoxicity studies.
Tox21 Assay Protocol Summary: The mixture of Hek293 cell suspension and reagents were dispensed at 600cells/6 ul/well in 1536-well tissue culture treated black solid bottom plates using a Multidrop dispenser. After the assay plates were incubated at a 37 C/5% CO2 incubator for 5 hours, 23 nL of compounds dissolved in DMSO, positive and negative controls was transferred to the assay plate by a pintool work station. The plates were incubated at 37 C for 40 hours. The luminescence intensity were measured at 0h, 8h, 16h, 24h, 32h and 40h time points using ViewLux plate reader during compound treatment.
% is scaled to controls: 0 for no effect and ±100 for the full control effect.

Row | SMILES | activity change, negative = cytotoxicity | outcome
1 | C(COCC1CO1)OCC1CO1 (stereo not given) | 6.61% | –
2 | O=c1[nH]c2ccccc2n1C1CCNCC1 | -3.5% [at 35.3 µM] | –
3 | CCOC(=O)CC(SP(=S)(OC)OC)C(=O)OCC (stereo not given) | – | inactive
4 | CCC(C)(C#N)N=NC(C)(C#N)CC (stereo not given) | -3.07% | –
5 | BrCc1ccc(Br)cc1 | -0.569% | –
6 | ClC1=C(Cl)C2(Cl)C(CBr)CC1(Cl)C2(Cl)Cl (stereo not given) | – | inactive
7 | CCCCCCC1CCOC1=O (stereo not given) | -2.2% | –
8 | CC(C)(C)C(=O)C(Cl)Cl | 5.91% | –
9 | CON(C)C(=O)Nc1ccc(Br)cc1 | 21.6% | –
10 | CCCN1CCC[C@@H]2Cc3[nH]ncc3C[C@H]21 | -4.84% [at 35.3 µM] | –
11 | CC[C@H](N)c1ccccc1 | 4.46% | –
12 | CC(C)C(C)(N)C#N (stereo not given) | -7.51% | –
13 | CC(C)[N+](C)(CCC(C(N)=O)(c1ccccc1)c1ccccc1)C(C)C | -17.4% [at 35.3 µM] | –
14 | C=C(C)[C@H]1CN[C@H](C(=O)O)[C@H]1CC(=O)O | -2.77% [at 35.3 µM] | –
15 | CCN(CCO)CCn1c(Cc2ccccc2)nc2c1c(=O)n(C)c(=O)n2C | -1.62% [at 35.3 µM] | –
16 | CNC(=O)O/N=C(/CSC)C(C)(C)C | 6.44% | –
17 | CN(C)C1CCCCC1 | 7.43% | –
18 | CC(Cc1ccccc1)NCCCCl (stereo not given) | 6.68% [at 35.3 µM] | –
19 | O=C1CCCCC1Cl (stereo not given) | 4.63% | –
20 | CCN[C@@H](C)Cc1cccc(C(F)(F)F)c1 | 21.8% [at 35.3 µM] | –

Row | SMILES | activity change, negative = cytotoxicity | outcome
21 | CCOP(=S)(OCC)SCCl | 13.2% | –
22 | CCC1(c2ccccc2)C(=O)N(COC)C(=O)N(COC)C1=O | 3.34% [at 35.3 µM] | –
23 | C1CN2CCC1CC2 | 3.09% [at 35.3 µM] | –
24 | CCCCCCCC(=O)Cl | -0.0375% | –
25 | O=CCCl | 3.02% | –
26 | CC1=C2[C@H]3OC(=O)[C@@H](C)[C@@H]3CC[C@@]2(C)C=CC1=O | -0.0626% [at 35.3 µM] | –
27 | CC[C@@H](CO)NC(=O)[C@@H]1C=C2c3cccc4c3c(cn4C)C[C@H]2N(C)C1 | -7.1% [at 35.3 µM] | –
28 | COC(=O)c1ccc(CBr)cc1 | 3.7% | –
29 | CC(C)(O)C(Cl)(Cl)Cl | -0.125% [at 35.3 µM] | –
30 | C[C@]12C=CC(=O)C=C1CC[C@@H]1[C@@H]2CC[C@@]2(C)[C@H]1CC[C@]2(C)O | -15% [at 35.3 µM] | –
31 | [O-][Br+2]([O-])O | 0% [at 35.3 µM] | –
32 | CCNc1nc(Cl)nc(NC(C)(C)C)n1 | 12.6% | –
33 | CCN1CCCC1CNC(=O)C(O)(c1ccccc1)c1ccccc1 (stereo not given) | -3.17% [at 35.3 µM] | –
34 | CCNP(=S)(OC)O/C(C)=C/C(=O)OC(C)C (stereo not given) | 5.31% | –
35 | N#CN=C1SCCN1Cc1ccc(Cl)nc1 | 2.62% | –
36 | O=P(O)(O)c1ccccc1 | 11.5% | –
37 | O=C(O)c1c(Cl)ccc2cc(Cl)cnc12 | -0.74% | –
38 | CCCCCCCCSC(=O)Oc1cc(Cl)nnc1-c1ccccc1 | 2.5% | –
39 | O=C1CC(=O)NC(=O)N1 | -5.33% | –
40 | COP(=O)(O)OC | -13.7% | –
